Data: PubChem BioAssay
Measured potencies and affinities stand elsewhere. The source made the active and inactive calls. The limit is not given here; nearly all actives have IC50 up to about 0.98 µM.

molecular target: Calcium-dependent protein kinase 1 (Plasmodium falciparum (isolate 3D7)) (UniProt P62344); experiment: PfCDPK1 kinase inhibitors, biochemical, TCAMS library (AID 1159585); conditions: recombinant PfCDPK1, Kinase-Glo ATP depletion luminescence;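 also: inhibitors leave more ATP so luminescence rises with inhibition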
Sequence (P62344 whole entry, looked up): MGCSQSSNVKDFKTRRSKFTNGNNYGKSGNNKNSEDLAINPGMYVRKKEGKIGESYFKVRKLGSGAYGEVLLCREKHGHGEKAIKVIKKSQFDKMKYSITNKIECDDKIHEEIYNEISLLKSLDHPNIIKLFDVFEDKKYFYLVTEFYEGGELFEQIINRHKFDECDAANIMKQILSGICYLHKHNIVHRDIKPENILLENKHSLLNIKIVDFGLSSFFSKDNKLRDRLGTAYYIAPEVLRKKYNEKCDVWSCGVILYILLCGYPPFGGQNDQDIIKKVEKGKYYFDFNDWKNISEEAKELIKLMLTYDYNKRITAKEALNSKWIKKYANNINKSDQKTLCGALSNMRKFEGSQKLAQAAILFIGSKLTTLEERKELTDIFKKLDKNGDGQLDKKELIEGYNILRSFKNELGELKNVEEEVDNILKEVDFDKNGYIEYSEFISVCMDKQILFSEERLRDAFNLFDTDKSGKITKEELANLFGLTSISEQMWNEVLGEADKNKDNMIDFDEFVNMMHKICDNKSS

outcome, inactive:
Cc1cc(N(C)CCN(C)C)nc(Nc2ccc(Cl)cc2)n1, c1ccc(CN2CCC(Nc3ccc(-c4cn[nH]c4-c4ccccn4)nc3)CC2)cc1, O=C(Nc1ccc2c(c1)CCN2C1CCN(Cc2ccc(O)cc2)C1)c1ccco1 (stereo not given), Cc1ccc(NC(=O)c2ccc(CN3CCCN(CC4CCCCC4)CC3)cc2)cc1, COc1ccc2ccccc2c1CCCCN1CCN(CC(c2ccc(F)cc2)N2CCC(N3CCCC3)CC2)CC1 (stereo not given), O=C(NCCN1CCC(NC(=O)c2ccc(-c3ccccn3)s2)CC1)c1ccc(Cl)c(Cl)c1, Cc1cc(NN=Cc2ccc(F)cc2)c2ccc(F)cc2n1, C=C[C@H]1CN(CCCCCCC)CC[C@H]1CCNc1ccnc2ccc(OC)cc12, CCC(O)c1ccc(Br)cc1NC(=O)c1cccc(Cl)c1 (stereo not given), FC(F)(F)c1ccc2nc(-c3cccc(-c4ccc(CNCCc5ccncc5)cc4)c3)[nH]c2c1, CC(C)C[C@@H](/C=N/N1CC(=O)NC1=O)NC(=O)[C@H](CC(C)C)NC(=O)c1ccc(OCCN2CCOCC2)cc1, Cc1cccc2[nH]c(-c3cccc(-c4ccc(CNCc5cnn(-c6ccccc6)n5)cc4)c3)nc12, CCNC(=O)N[C@@H]1CN[C@@H](C#Cc2cc3c(Nc4ccc(OCc5cccc(F)c5)c(Cl)c4)ncnc3s2)C1, CN1CCN(CCCN(Cc2ccc(-c3ccc(CNC4CCCC4)cc3)cc2)C(=O)CCC2CCCC2)CC1, CCOC(=O)c1c[nH]c2c(sc3cc(OC)ccc32)c1=O
